# Measurements as given in PubChem BioAssay (EPA / NIEHS).
# “And” between values parts separate entries of the source, which are not always exact repeats. Equal values may be shown once. Inconclusive results are not listed. The source holds several records for some structures; these can differ, active in one and inactive in another. The source made the active and inactive calls. How the source made its calls, unless noted: active means hit-call score of the fitted dose curve at least 0.9, where 1 is the maximum; inactive means score below 0.9.
# Legend:
# [1] = biological target: human Retinoid X Receptor beta (RXRb), RXRB (gene 6257) (UniProt P28702); assay: ATG_RXRb_TRANS: Attagene TRANS-FACTORIAL HepG2 Assay for human Retinoid X Receptor beta (RXRb) (AID 2283013; active means hit-call score of the fitted dose curve at least 0.9, where 1 is the maximum)
# human Retinoid X Receptor beta (RXRb), RXRB (gene 6257), sequence (P28702 whole entry, looked up, the tested form may be a part): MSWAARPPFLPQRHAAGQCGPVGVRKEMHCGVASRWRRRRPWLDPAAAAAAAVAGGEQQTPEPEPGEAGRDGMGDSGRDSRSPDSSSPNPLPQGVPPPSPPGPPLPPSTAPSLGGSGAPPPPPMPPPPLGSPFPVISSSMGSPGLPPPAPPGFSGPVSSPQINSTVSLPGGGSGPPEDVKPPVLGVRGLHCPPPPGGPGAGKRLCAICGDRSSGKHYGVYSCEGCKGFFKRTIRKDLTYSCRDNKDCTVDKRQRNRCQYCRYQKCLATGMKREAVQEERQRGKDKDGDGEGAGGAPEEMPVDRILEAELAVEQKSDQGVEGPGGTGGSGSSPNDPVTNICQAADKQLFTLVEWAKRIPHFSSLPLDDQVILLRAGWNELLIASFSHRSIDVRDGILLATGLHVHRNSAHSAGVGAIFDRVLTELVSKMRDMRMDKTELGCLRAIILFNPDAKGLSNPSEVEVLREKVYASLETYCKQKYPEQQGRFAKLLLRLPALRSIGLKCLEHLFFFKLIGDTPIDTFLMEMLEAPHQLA
# How it was run: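 HepG2 cells were transiently transfected with multiplexed GAL4-UAS reporters and a chimeric RXRb-Gal4 construct, then exposed for 24 h. Reporter mRNA was quantified by RT-PCR, FAM labeling, HpaI digestion and capillary electrophoresis; gain of signal was scored against DMSO.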
# [2] = biological target: human Thyroid Receptor alpha (THRa1), THRA (gene 7067) (UniProt P10827); assay: ATG_THRa1_TRANS: Attagene TRANS-FACTORIAL HepG2 Assay for human Thyroid Receptor alpha (THRa1) (AID 2283014; active means hit-call score of the fitted dose curve at least 0.9, where 1 is the maximum)
# human Thyroid Receptor alpha (THRa1), THRA (gene 7067), sequence (P10827 whole entry, looked up, the tested form may be a part): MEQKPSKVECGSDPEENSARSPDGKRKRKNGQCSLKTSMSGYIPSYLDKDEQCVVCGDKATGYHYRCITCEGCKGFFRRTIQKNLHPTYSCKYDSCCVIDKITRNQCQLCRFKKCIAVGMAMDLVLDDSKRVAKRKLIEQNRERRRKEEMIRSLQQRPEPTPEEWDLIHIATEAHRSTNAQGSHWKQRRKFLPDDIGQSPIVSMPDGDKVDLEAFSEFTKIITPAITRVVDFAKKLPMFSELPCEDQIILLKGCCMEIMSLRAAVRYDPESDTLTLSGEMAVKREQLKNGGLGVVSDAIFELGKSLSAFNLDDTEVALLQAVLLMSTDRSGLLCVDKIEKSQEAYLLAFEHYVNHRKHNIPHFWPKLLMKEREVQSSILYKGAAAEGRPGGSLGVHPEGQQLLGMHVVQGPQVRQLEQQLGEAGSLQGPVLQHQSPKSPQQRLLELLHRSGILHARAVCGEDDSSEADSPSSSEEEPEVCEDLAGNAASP
# How it was run: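 HepG2 cells transiently transfected with multiplexed GAL4-UAS reporter units for exogenous chimeric THRa1-Gal4; reporter mRNA measured 24 h after dosing by RT-PCR, 6-FAM labelling, HpaI digestion and capillary electrophoresis. Gain-of-signal fitted versus DMSO baseline.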
# [3] = biological target: human Vitamin D Receptor (VDR), VDR (gene 7421) (UniProt P11473); assay: ATG_VDR_TRANS: Attagene TRANS-FACTORIAL HepG2 Assay for human Vitamin D Receptor (VDR) (AID 2283022; active means hit-call score of the fitted dose curve at least 0.9, where 1 is the maximum)
# human Vitamin D Receptor (VDR), VDR (gene 7421), sequence (P11473 whole entry, looked up, the tested form may be a part): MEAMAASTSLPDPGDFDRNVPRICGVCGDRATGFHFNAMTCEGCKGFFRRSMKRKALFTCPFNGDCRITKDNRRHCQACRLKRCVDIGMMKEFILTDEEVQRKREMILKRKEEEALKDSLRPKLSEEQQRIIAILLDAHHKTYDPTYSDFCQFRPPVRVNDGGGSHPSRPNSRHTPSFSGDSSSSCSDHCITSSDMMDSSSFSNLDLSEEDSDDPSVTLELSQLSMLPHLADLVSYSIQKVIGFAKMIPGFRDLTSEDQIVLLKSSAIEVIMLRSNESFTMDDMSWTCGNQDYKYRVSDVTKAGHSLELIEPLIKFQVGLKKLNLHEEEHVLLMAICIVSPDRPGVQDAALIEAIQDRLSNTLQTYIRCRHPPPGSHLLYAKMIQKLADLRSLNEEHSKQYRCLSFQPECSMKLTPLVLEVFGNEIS
# How it was run: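 HepG2 cells were transiently transfected with multiple GAL4-UAS reporter units, so signal reflects exogenous chimeric receptor-Gal4 activity. After 24 h compound exposure, reporter mRNA was measured by RT-PCR, fluorescent labelling and capillary electrophoresis, fitted for gain of signal versus DMSO.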
# [4] = read-out: E-selectin (Homo sapiens) (UniProt P16581); assay: BSK_3C_Eselectin: BioMAP Diversity Plus: 3C Assay for Eselectin Biomarker Activity (AID 2283015); conditions: primary human endothelial cells (HUVEC); actives raise or lower the signal
# How it was run: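 Primary human umbilical vein endothelial cells (3C system) were dosed with chemical and cell-surface E-selectin measured by ELISA 24 h later. Bidirectional curve fitting used DMSO as negative control and baseline.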
# [5] = read-out: Monocyte Chemoattractant Protein-1 (MCP1), CCL2 (gene 6347); assay: BSK_3C_MCP1: BioMAP Diversity Plus: 3C Assay for Monocyte Chemoattractant Protein-1 (MCP1) Biomarker Activity (AID 2283017); conditions: primary human endothelial cells (HUVEC); actives raise or lower the signal
# How it was run: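 Primary human umbilical vein endothelial cells (3C system) were exposed to test chemical for 24 h, after which MCP-1 was quantified by ELISA. Activity was fitted bidirectionally against DMSO as negative control and baseline.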
# [6] = read-out: Monocyte Chemoattractant Protein-1 (MCP1), CCL2 (gene 6347); assay: BSK_4H_MCP1: BioMAP Diversity Plus: 4H Assay for Monocyte Chemoattractant Protein-1 (MCP1) Biomarker Activity (AID 2283018); conditions: primary human endothelial cells (HUVEC); actives raise or lower the signal
# How it was run: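 Human umbilical vein endothelial cells (4H system) exposed to chemicals for 24 h in 96-well format. MCP-1 measured by ELISA; bidirectional fitting against DMSO, with SRB total-protein staining in parallel cultures for cytotoxicity.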
# [7] = read-out: Human Leukocyte Antigen - DR isotype (HLADR), HLA-DRA (gene 3122); assay: BSK_3C_HLADR: BioMAP Diversity Plus: 3C Assay for Human Leukocyte Antigen - DR isotype (HLADR) Biomarker Activity (AID 2283019); conditions: primary human endothelial cells (HUVEC); actives raise or lower the signal;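 further: ELISA of cell-surface HLA-DR on HUVEC 24 h after dosing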
# How it was run: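 Primary human umbilical vein endothelial cells (3C system) were dosed with compound and cell-surface HLA-DR was quantified by ELISA at 24 h. Activity was fitted bidirectionally against DMSO as negative control and baseline.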
# [8] = read-out: Interleukin-8 (IL8), CXCL8 (gene 3576); assay: BSK_3C_IL8: BioMAP Diversity Plus: 3C Assay for Interleukin-8 (IL8) Biomarker Activity (AID 2283020); conditions: primary human endothelial cells (HUVEC); actives raise or lower the signal
# How it was run: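 Primary human umbilical vein endothelial cells were dosed for 24 h. IL-8 was quantified by ELISA and fitted bidirectionally against DMSO. Cytotoxicity was assessed in parallel cultures by SRB staining at 560 nm.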
# [9] = read-out: Monokine induced gamma interferon (MIG), CXCL9 (gene 4283); assay: BSK_3C_MIG: BioMAP Diversity Plus: 3C Assay for Monokine induced gamma interferon (MIG) Biomarker Activity (AID 2283021); conditions: primary human endothelial cells (HUVEC); actives raise or lower the signal
# How it was run: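 HUVEC primary endothelial cultures dosed with chemical; MIG quantified by ELISA at 24 h. Data fitted bidirectionally against DMSO control, with parallel SRB total-protein staining for cytotoxicity.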
# [10] = BSK_3C_SRB: Viability Assessment in the BioMAP Diversity Plus: 3C Assay (AID 2283023); conditions: primary human endothelial cells (HUVEC);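 further: fitted both ways against DMSO so a hit may be signal rise or drop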
# How it was run: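 Primary human umbilical vein endothelial cells in the 3C system were read 24 h after compound dosing. Total protein was stained with 0.1% sulforhodamine B after 10% TCA fixation and read at 560 nm, with bidirectional fitting against DMSO as baseline.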
# [11] = read-out: Pselectin, SELP (gene 6403); assay: BSK_4H_Pselectin: BioMAP Diversity Plus: 4H Assay for Pselectin Biomarker Activity (AID 2283026); conditions: primary human endothelial cells (HUVEC); actives raise or lower the signal
# How it was run: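 Primary human umbilical vein endothelial cells were treated 24 h, and cell-surface P-selectin was then quantified by ELISA. Bidirectional fit versus DMSO; cytotoxicity checked in parallel cultures by SRB total-protein staining.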
# [12] = BSK_4H_SRB: Viability Assessment in the BioMAP Diversity Plus: 4H Assay (AID 2283027); conditions: primary human endothelial cells (HUVEC);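 further: cells exposed to compound for 24 h before staining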
# How it was run: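 Human umbilical vein endothelial cells, 24 h after chemical dosing; total protein measured by 0.1% sulforhodamine B staining after 10% TCA fixation, read at 560 nm. Bidirectional fitting against DMSO.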
# [13] = BSK_BE3C_SRB: Viability Assessment in the BioMAP Diversity Plus: BE3C Assay (AID 2283028); conditions: primary human bronchial epithelial cells
# How it was run: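 Human primary bronchial epithelial cells were exposed to test chemicals for 24 h. Total protein in parallel cultures was then measured by staining with 0.1% sulforhodamine B after 10% TCA fixation, with absorbance read at 560 nm. Activity was fitted bidirectionally against DMSO.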
# [14] = read-out: Thrombomodulin, THBD (gene 7056); assay: BSK_3C_Thrombomodulin: BioMAP Diversity Plus: 3C Assay for Thrombomodulin Biomarker Activity (AID 2283029); conditions: primary human endothelial cells (HUVEC); actives raise or lower the signal
# How it was run: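 Human umbilical vein endothelial cells were exposed to chemicals for 24 h; cell-surface thrombomodulin quantified by ELISA, with bidirectional fitting against DMSO baseline.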
# [15] = read-out: Urokinase-type plasminogen activator receptor (uPAR), PLAUR (gene 5329); assay: BSK_4H_uPAR: BioMAP Diversity Plus: 4H Assay for Urokinase-type plasminogen activator receptor (uPAR) Biomarker Activity (AID 2283030); conditions: primary human endothelial cells (HUVEC); actives raise or lower the signal
# How it was run: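 Primary human umbilical vein endothelial cells were exposed to chemical for 24 h before cell-surface uPAR was quantified by ELISA. Activity was fitted bidirectionally against the DMSO negative control baseline.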
# [16] = read-out: Vascular endothelial growth factor receptor 2 (Homo sapiens) (UniProt P35968); assay: BSK_4H_VEGFRII: BioMAP Diversity Plus: 4H Assay for Vascular endothelial growth factor receptor 2 (VEGFR2) Biomarker Activity (AID 2283031); conditions: primary human endothelial cells (HUVEC); actives raise or lower the signal
# How it was run: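 Primary human umbilical vein endothelial cells in the BioMAP 4H system were dosed with test chemical, and 24 h later VEGFRII was measured by ELISA. Activity was fitted bidirectionally against DMSO as negative control and baseline.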
# E-selectin (Homo sapiens), sequence (P16581 whole entry, looked up): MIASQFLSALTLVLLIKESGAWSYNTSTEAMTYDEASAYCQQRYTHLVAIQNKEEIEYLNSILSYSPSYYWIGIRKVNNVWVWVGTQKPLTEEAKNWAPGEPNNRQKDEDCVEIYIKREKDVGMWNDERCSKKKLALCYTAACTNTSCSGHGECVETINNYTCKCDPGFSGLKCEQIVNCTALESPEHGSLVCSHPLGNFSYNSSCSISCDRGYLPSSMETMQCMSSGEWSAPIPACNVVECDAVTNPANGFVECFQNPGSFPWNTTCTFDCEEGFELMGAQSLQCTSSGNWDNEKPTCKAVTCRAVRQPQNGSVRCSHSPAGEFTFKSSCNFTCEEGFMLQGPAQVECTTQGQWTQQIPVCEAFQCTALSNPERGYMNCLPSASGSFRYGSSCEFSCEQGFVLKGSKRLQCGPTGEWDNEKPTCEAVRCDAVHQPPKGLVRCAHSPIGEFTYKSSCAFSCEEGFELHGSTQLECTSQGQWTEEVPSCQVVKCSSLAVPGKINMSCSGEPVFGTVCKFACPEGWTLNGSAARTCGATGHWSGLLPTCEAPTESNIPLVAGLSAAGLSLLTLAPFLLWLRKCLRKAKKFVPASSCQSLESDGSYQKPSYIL
compound,measurement,setting,value
Cc1cc(Cc2cc(C)cc(C(C)(C)C)c2O)c(O)c(C(C)(C)C)c1,outcome,[1],inactive
same,outcome,[2],inactive
same,outcome,[3],inactive
C=CC(=O)OCCC(F)(F)C(F)(F)C(F)(F)C(F)(F)C(F)(F)C(F)(F)C(F)(F)C(F)(F)F,outcome,[1],inactive
same,outcome,[2],inactive
same,outcome,[4],inactive
same,outcome,[5],inactive
same,outcome,[6],inactive
same,outcome,[7],inactive
same,outcome,[8],inactive
same,outcome,[9],inactive
same,outcome,[10],inactive
same,outcome,[11],inactive
same,outcome,[12],inactive
same,outcome,[13],inactive
same,outcome,[14],inactive
same,outcome,[15],inactive
same,outcome,[16],inactive
OCC(F)(F)C(F)(F)C(F)(F)C(F)(F)C(F)(F)C(F)(F)C(F)(F)C(F)(F)C(F)(F)C(F)(F)C(F)(F)F,outcome,[1],inactive
same,outcome,[5],inactive
same,outcome,[6],inactive
same,outcome,[7],inactive
same,outcome,[8],inactive
same,outcome,[9],inactive
same,outcome,[3],inactive
same,AC50,[10],271 nM (active) and 201 nM (active)
same,AC50,[11],275 nM (active)
same,outcome,[11],inactive
same,outcome,[12],inactive
same,outcome,[13],inactive
same,AC50,[14],423 nM (active)
same,outcome,[14],inactive
same,outcome,[15],inactive
same,outcome,[16],inactive
Cc1cncc(C)c1,outcome,[1],inactive
same,outcome,[3],inactive
NS(=O)(=O)O,outcome,[1],inactive
same,outcome,[2],inactive
same,outcome,[3],inactive
CCOC=O,AC50,[1],6.71 µM (active)
same,outcome,[3],inactive
CCC1CO1 (centres undefined),outcome,[1],inactive
same,outcome,[3],inactive
CCCCCCCCC1CCC(=O)O1 (centres undefined),outcome,[1],inactive
same,outcome,[2],inactive
same,outcome,[3],inactive
CC1COCc2cc3c(cc21)C(C)(C)C(C)C3(C)C (centres undefined),AC50,[1],8.91 µM (active)
same,AC50,[3],128 µM (active)
CCCCCCCCCCCCCC[n+]1ccccc1,outcome,[1],inactive
same,outcome,[2],inactive
same,outcome,[3],inactive
O=CC(F)(F)C(F)(F)C(F)(F)C(F)F,outcome,[1],inactive
same,outcome,[2],inactive
same,outcome,[3],inactive
